Results on 14 compounds are retold here after PubChem BioAssay (NCI).

Some test systems named below: DU-145 prostate; K-562 leukemia; MALME-3M melanoma; MDA-MB-231 breast; RXF 393 renal; SF-268 CNS; SF-295 CNS; SF-539 CNS; UACC-257 melanoma; M14 melanoma.
Holding throughout (test): NCI-60 one-dose screen, 48 h (100 = growth as untreated, 0 = no growth, -100 = all killed)
What all share (conditions): 10 µM unless noted

Compounds without any hit were thinned out: in the full panel of roughly 83,000, 20% have a hit.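 Method: cells in 96-well plates; compound added at one concentration; 48 h incubation; percent growth measured; values under 10 scored active.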 A number with no mark means an inactive call. Activity calls are given as the source filed them.

For `O=C(O)c1cccnc1Br`, the growth is 129% in the assay on DU-145 prostate; 109% in the assay with K-562 leukemia; 109% in the assay on MALME-3M melanoma; 107% in the assay with MDA-MB-231 breast; 121% with RXF 393 renal; 110% in the assay on SF-268 CNS. Moreover, the growth with SF-295 CNS was 96.1%; in the assay on SF-539 CNS, 91.9%; in the assay on UACC-257 melanoma it was 106%; in the assay on M14 melanoma it was 99.7%.

Consider `Cc1cc(N/N=C/c2nc(-c3ccc(Cl)cc3)oc2C)c2cc(Br)ccc2n1`, for which the growth is 31.9% in the assay with DU-145 prostate; 0% (active) with K-562 leukemia; 7.27% (active) with MALME-3M melanoma; 70.4% with MDA-MB-231 breast; 98.6% in the assay with RXF 393 renal; 68.5% with SF-268 CNS. The growth was 105% with SF-295 CNS, 87.3% in the assay on SF-539 CNS, 101% with UACC-257 melanoma and 40.6% in the assay on M14 melanoma.

As to `COCCOC(=O)C1=C(C)NC(=S)NC1c1ccc2c(c1)OCO2` (stereo not given), the growth in the assay with DU-145 prostate was 108%; in the assay with K-562 leukemia, 91.8%; with MALME-3M melanoma, 108%; in the assay with MDA-MB-231 breast, 105%; with RXF 393 renal, 101%; with SF-268 CNS it was 97.4%. The growth was 105% with SF-295 CNS, 99.2% in the assay on SF-539 CNS, 90.2% with UACC-257 melanoma and 104% in the assay on M14 melanoma.

Regarding `CN1/C(=C\C=C\C2=[N+](C)c3ccccc3C2(C)C)C(C)(C)c2ccccc21`, the growth in the assay with DU-145 prostate was 25.2%; in the assay with K-562 leukemia, 6.42% (active); in the assay with MALME-3M melanoma it was -9.73% (active); in the assay with MDA-MB-231 breast it was 6.24% (active); in the assay with RXF 393 renal, -12.4% (active); in the assay with SF-268 CNS, 26.4%. In addition, the growth with SF-295 CNS was -11.3% (active); in the assay with SF-539 CNS, 5.93% (active); in the assay on UACC-257 melanoma, -40% (active); in the assay with M14 melanoma it was -42.6% (active).

As to `CCOC(=O)c1cnc2ccc(OC)cc2c1Nc1cccc(S(=O)(=O)NC)c1`, the growth with DU-145 prostate was 102%; in the assay on K-562 leukemia, 92.8%; with MALME-3M melanoma, 105%; in the assay on MDA-MB-231 breast it was 100%; in the assay with RXF 393 renal, -4.54% (active); in the assay on SF-268 CNS, 86.2%. Further, the growth is 54.7% in the assay with SF-295 CNS, 50.1% in the assay with SF-539 CNS, 112% in the assay on UACC-257 melanoma and 115% in the assay with M14 melanoma.

As for `CSc1nc2sc3c(c2c(=O)n1-c1ccc(C(C)C)cc1)CCC(=O)C3`, the growth is 40.5% with DU-145 prostate; 2.37% (active) with K-562 leukemia; 2.52% (active) in the assay on MALME-3M melanoma; -17.1% (active) with MDA-MB-231 breast; -2.94% (active) with RXF 393 renal; 18.9% in the assay with SF-268 CNS. For the same compound, the growth is 4.21% (active) in the assay on SF-295 CNS, -22.1% (active) in the assay on SF-539 CNS, 84.7% in the assay with UACC-257 melanoma and 10.1% in the assay with M14 melanoma.

For the compound `CCN(CC)CCCC(C)Nc1ccnc2c(OC)cccc12` (stereo not given), the growth was 120% in the assay with DU-145 prostate; 121% with K-562 leukemia; 142% with MALME-3M melanoma; 107% with MDA-MB-231 breast; 135% in the assay on RXF 393 renal; 124% with SF-268 CNS. Besides, the growth in the assay on SF-295 CNS was 109%; with SF-539 CNS, 116%; in the assay with UACC-257 melanoma it was 113%; in the assay on M14 melanoma it was 108%.

For `Nc1nc(SCc2ccccc2)c2ncn(C3CCCC3)c2n1`, the growth in the assay on DU-145 prostate is 101%; with K-562 leukemia, 104%; in the assay on MALME-3M melanoma, 121%; in the assay with MDA-MB-231 breast, 106%; with RXF 393 renal, 99.5%; in the assay on SF-268 CNS it was 121%. Besides, the growth in the assay with SF-295 CNS is 101%; in the assay with SF-539 CNS it was 91.2%; in the assay with UACC-257 melanoma, 129%; in the assay with M14 melanoma it was 129%.

In the case of `COc1ccc(-c2cc(C(=O)N=Nc3c(O)[nH]c4ccccc34)no2)cc1`, the growth is 104% in the assay on DU-145 prostate; 90.7% in the assay with K-562 leukemia; 102% with MALME-3M melanoma; 96.9% with MDA-MB-231 breast; 102% with RXF 393 renal; 99.4% in the assay with SF-268 CNS. Also, the growth in the assay with SF-295 CNS was 102%; with SF-539 CNS it was 100%; in the assay with UACC-257 melanoma it was 114%; with M14 melanoma, 101%.

As to `COc1cccc(-c2nc3sccn3c2-c2ccnc(NCCCNS(=O)(=O)c3ccc(Cl)cc3)c2)c1`, the growth is 51.3% in the assay on DU-145 prostate; 29.4% in the assay with K-562 leukemia; 74.1% in the assay with MALME-3M melanoma; 59.5% in the assay on MDA-MB-231 breast; 65.3% in the assay with RXF 393 renal; 44.2% with SF-268 CNS. The growth in the assay on SF-295 CNS was 42.7%; in the assay with SF-539 CNS, 66.7%; with UACC-257 melanoma, 59.4%; in the assay with M14 melanoma, 41.1%.

In the case of `Cc1cc(Cl)ccc1Nc1nc(C(F)(F)F)ccc1C(=O)N/N=C/c1ccc(F)cc1`, the growth in the assay with DU-145 prostate was 35.2%; in the assay on K-562 leukemia it was 5.33% (active); in the assay on MALME-3M melanoma, 6.12% (active); in the assay on MDA-MB-231 breast it was -9.74% (active); in the assay with RXF 393 renal, 17.8%; in the assay with SF-268 CNS it was 19.6%. The growth with SF-295 CNS is 17.4%; with SF-539 CNS, 24.6%; with UACC-257 melanoma it was 8.52% (active); in the assay on M14 melanoma it was 2.84% (active).

In the case of `O=C1O[C@H]([C@H](O)CO)C(O)=C1O`, the growth with DU-145 prostate is 100%; in the assay on K-562 leukemia, 107%; in the assay on MALME-3M melanoma, 119%; in the assay with MDA-MB-231 breast it was 97.1%; with RXF 393 renal it was 100%; with SF-268 CNS it was 117%. The growth in the assay with SF-295 CNS was 110%; in the assay on SF-539 CNS, 108%; in the assay with UACC-257 melanoma, 103%; in the assay with M14 melanoma, 106%.

Regarding `CCCCOc1ccc(NC(=O)n2nc(NC(C)=O)c3cc(NC(C)=O)ccc32)cc1`, the growth is 94.6% in the assay with DU-145 prostate; 33.7% in the assay on K-562 leukemia; 93.3% in the assay on MALME-3M melanoma; 105% in the assay on MDA-MB-231 breast; 95.6% in the assay with RXF 393 renal; 127% in the assay on SF-268 CNS. In addition, the growth with SF-295 CNS was 84%; with SF-539 CNS it was 95%; with UACC-257 melanoma it was 112%; in the assay with M14 melanoma it was 95.2%.

With `CN1CCN(Cc2ccc(NC(=O)c3cncc(C#Cc4c(N)ncc5ccc(C#N)cc45)c3)cc2C(F)(F)F)CC1`, the growth was -60.2% (active) in the assay on DU-145 prostate; -39.3% (active) with K-562 leukemia; -81.9% (active) with MALME-3M melanoma; -82% (active) with MDA-MB-231 breast; -76.6% (active) in the assay on RXF 393 renal; -43.3% (active) with SF-268 CNS. For the same compound, the growth is 85.9% in the assay with SF-295 CNS, 39.7% in the assay on SF-539 CNS, 68.7% with UACC-257 melanoma and -45.5% (active) in the assay with M14 melanoma.
